Values joined by “and” are separate entries in the source; they are usually repeats but may differ in a detail not shown here. Identical values can stand only once. Compounds without any hit were thinned out: in the full panel of roughly 83,000, 20% have a hit.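 Each cell line was grown in a 96-well plate and treated with one concentration of compound for 48 hours. Values below 10 were considered active.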 Values without a mark were called inactive. Active and inactive are the calls of the source.
Tested on: MDA-MB-468 breast
Assay: NCI-60 one-dose screen, 48 h (100 = growth as untreated, 0 = no growth, -100 = all killed)
Details: 10 µM unless noted

| Structure (SMILES) | growth |
| --- | --- |
| CS(=O)(=O)Nc1ccc([N+](=O)[O-])cc1Oc1ccccc1 | 100% |
| COC(=O)[C@H](Cc1cn(C)cn1)NC(=O)[C@@H](NC(=O)Nc1cc(C(F)(F)F)cc(C(F)(F)F)c1)C(C)C | -60.4% [100 µM] (active) |
| O=C(CC12CC3CC(CC(C3)C1)C2)NCCOCCOCCOCCNC(=O)c1cc2c(o1)C(=O)c1ccccc1C2=O | -34.8% (active) |
| O=C(NNc1nc2cc(F)ccc2n2c(CN3CC4(COC4)C3)ccc12)c1cnccn1 | -16.1% (active) |
| O=[N+]([O-])c1ccc(N/N=C\c2cc(Br)ccc2O)nc1 | -19.7% (active) and -13.5% (active) |
| O=C(Nc1ccc(NC(=O)c2cc(=O)[nH]c3ccccc23)cc1)Nc1cccc(C(F)(F)F)c1 | 24.6% |
| CCc1n(Cc2ccc3ccccc3c2)c2ccccc2[n+]1Cc1ccc2ccccc2c1 | 5.98% (active) |
| C[n+]1cc2c3c(ccc2c2ccc4cc5c(cc4c21)OCO5)OCO3 | -93.7% (active) |
| COc1cccc(Nc2ccnc3[nH]c4ccc([N+](=O)[O-])cc4c23)c1 | 23.1% |
| CC(C)(C)c1cnc(CSc2cnc(NC(=O)C3CCNCC3)s2)o1 | -43.7% (active) |
| c1ccc(Nc2ncc3c(n2)-c2cccn2CC3)cc1 | 4.29% (active) |
| Nc1n[nH]c2cccc(C#Cc3cccc(C(=O)Nc4ccc(Cl)c(C(F)(F)F)c4)c3)c12 | 74.4% |
| NC(=O)c1ncn([C@@H]2O[C@H](CO)[C@@H](O)[C@H]2O)n1 | 83.7% |
| CC1(C)N=C(N)N=C(N)N1c1cccc(CCCCOc2ccccc2)c1 | 10.1% |
| CC(C)c1nc(N(C)S(C)(=O)=O)nc(-c2ccc(F)cc2)c1/C=C/[C@@H](O)C[C@@H](O)CC(=O)O | 99.4% |
| c1ccc(-c2cn3ccnc3c(-c3ccc4c(c3)ncn4C3CCCCC3)n2)cc1 | 112% |
| CN1C(=O)N(C)C2C1NN=c1s/c(=C\c3cccnc3)c(=O)n12 (stereo unspecified) | 58.1% |
| Nc1c(C(=O)Nc2cccc(C(F)(F)F)c2)sc2nc3c(cc12)C(O)CCC3 (stereo unspecified) | 22.4% |

| Structure (SMILES) | growth |
| --- | --- |
| COc1ccc2c(c1)C(C)Cc1c(ncnc1-n1c(C)nc3ccccc31)N2C (stereo unspecified) | 26.2% |
| C/C(=C(\c1ccc(OCCN2CCCCCC2)cc1)c1ccc(OC(=O)Cc2ccccc2)cc1)c1ccc(Cl)cc1 | -4.03% (active) |
| COC(=O)[C@]12CC[C@@H](C)[C@H](C)[C@@H]1C1=CC[C@@H]3[C@@]4(C)C=C(O)C(=O)C(C)=C4CC[C@@]3(C)[C@]1(C)CC2 | 10.6% |
| COc1cc2cc(Oc3ccc(NC(=O)Nc4cccc(C(F)(F)F)c4)cc3)c(C)nc2cc1OCCN1CCOCC1 | -3.82% (active) |
| C#Cc1ccc(-n2c(/C=C/c3cc(OC)c(OC)c(OC)c3)nc3ncccc3c2=O)cc1 | 3.92% (active) |
| Cc1nc(O)cc(=O)[nH]1 | 113% |
| Cc1nnc(Nc2ccc(NC(=O)Nc3ccc(Cl)cc3)cc2)c2ccccc12 | 6.44% (active) |
| CCOC(=O)C(=Cc1ccc(Br)cc1)C(=O)OCC | -73.3% (active) |
| CCC1CCCCN1C(=S)N/N=C(\C)c1ccccn1 (stereo unspecified) | -2.96% (active) |
| COc1cc2c(cc1-c1c(C)noc1C)ncc1nc(C3CC3)n([C@H](C)COC(F)F)c12 | 46% |
| CN1CCCCC1CCN1c2ccccc2Sc2ccc(Br)cc21 (stereo unspecified) | 32.1% |
| Nc1nc(N)c2cc(S(=O)(=O)c3cccc(C(F)(F)F)c3)ccc2n1 | 38.9% |
| COc1cc(CN)ccc1O | 99.7% |
| Cc1ccc(C(=O)N2C/C(=C/c3ccccc3)C(=O)/C(=C/c3ccccc3)C2)cc1 | 18.1% |
| FC(F)(F)c1ccc(-c2cnc(Cl)nc2N2CCC3(CC2)OCCO3)cc1 | 103% |
| CCC(C)[C@H]1OC(=O)[C@H](C(C)C)N(C)C(=O)[C@@H](C(C)C)OC(=O)[C@H](C(C)C)N(C)C(=O)[C@@H](C(C)CC)OC(=O)[C@H](C(C)C)N(C)C1=O (stereo partly specified) | -0.281% (active) |
| CC[C@]1(O)CC2CN(CCc3c([nH]c4ccccc34)[C@@](C(=O)OC)(c3cc4c(cc3OC)N(C=O)[C@H]3[C@@](O)(C(=O)OC)[C@H](OC(C)=O)[C@]5(CC)C=CCN6CC[C@]43[C@@H]65)C2)C1 (stereo partly specified) | 10.4% |
| O=C(NC1C(O)OC(CO)C(O)C1O)NS(=O)(=O)c1ccc(Cl)cc1 (stereo unspecified) | 108% |
